# Bioassay records as filed in PubChem BioAssay.
# Sampled rows, rich in hits. Any-hit rate of the full collection: about 21%.
# NS1 function inh – influenza NS1 inhibition; Potency, µM (titrated, usually from 46.1 µM), for the others: top-dose activity, positive = more growth; 270,000 tested, 0.4% active; calls by dose curve; also: potency is read from the fitted curve at half-maximal effect; actives are rising curves; nearly all actives have a fitted effect of over 50% in size
#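 S. cerevisiae expressing influenza A NS1, grown in glucose, washed, then diluted 1:100 into pH 6.0 -URA galactose medium with 23 nl compound. Growth recovery read as OD600; NS1-free strain serves as control.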
# Pf growth 96h – inhibits malaria parasite growth, 96 h | 320,000 tested, 6.9% active | P. falciparum luciferase reporter growth, 96 h | Potency, µM (series often up to 28.7 µM), without a hit: at the highest dose activity change, negative = inhibition, most hits filed as inhibitors; also: potency is read from the fitted curve at half-maximal effect; % is scaled to controls: 0 for no effect and ±100 for the full control effect
#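 Erythrocytes infected with luciferase-expressing P. falciparum were dispensed at 2% hematocrit and 0.05% parasitemia (final), then incubated with compounds 96 hours at 37 C in 5% CO2. Luminescence after detection reagent addition reported growth.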
# CHX counter – counter-screen for Shiga toxin inhibitors: cycloheximide protein synthesis inhibition; AID 2314; max response, %; 300,000 tested, 12% active; cell reporter, cycloheximide protein synthesis inhibition counterscreen; in the data active = max response mostly above about 13%, no sharp cut-off; inactive = mostly below about 14%; also: read at 38.3 µM for the half of the compounds with a filed dose; 0% is about no effect
# Shiga toxin inh – inhibitors of Shiga toxin in Vero cells | Vero cells, Shiga toxin protein synthesis inhibition reporter | inhibition, % at 38.7 µM | 290,000 tested, 9.2% active; in the data active = inhibition mostly above about 28%, no sharp cut-off; inactive = mostly below about 43%; also: 0% is about no effect
# Pf growth 48h – P. falciparum growth inhibition at 48 hours (one generation) | Potency, µM (series often up to 28.7 µM), inactives show top-dose activity change, negative = inhibition, hits mostly inhibitors | AID 504832 | 310,000 tested, 5.9% active | P. falciparum luciferase growth in erythrocytes, 48 h; also: potency is read from the fitted curve at half-maximal effect; % is scaled to controls: 0 for no effect and ±100 for the full control effect
#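 Erythrocytes infected with P. falciparum carrying an integrated firefly luciferase reporter (2% hematocrit, 0.1% parasitemia final) were exposed to compounds in RPMI 1640 with 0.5% Albumax at 37 C, 5% CO2. Growth inhibition was scored as reduced luminescence.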
# The depositor's hits bear a star; u = inconclusive; x = no result given; [ ] = another dose, or the depositor's remark. Unless noted, calls follow the shape of the dose curve; as a rule, active = well fitted inhibition curve with a large enough effect; inconclusive = small, poorly fitted or top-dose-only effect, or another doubt; inactive = no such curve, though single readings can be large or run the other way.
SMILES,NS1 function inh,Pf growth 96h,CHX counter,Shiga toxin inh,Pf growth 48h
Cc1ccc(-n2nnnc2SCC(=O)Nc2ccc3c(c2)OCCO3)cc1C,2%,u,7,9,24%
Cc1cccc(OCc2nnc(SCCC(=O)O)n2-c2ccccc2)c1,12%,u,-1,x,29%
Cc1ccccc1C(=O)NNC(=S)NC(=O)c1cccnc1,-37%,u,-1,16,u
CCOC(=O)c1cnn(Cc2cccc(Cl)c2)c1C,x,u,23,-1,13µM*
NC(=S)N/N=C/c1cn(-c2ccccc2)nc1-c1cccnc1,2%,u,19*,22,u
COc1cccc(C(=O)NNC(=O)C(=O)Nc2cccc3ccccc23)c1,-47%,u,-1,-11,39%
Cc1ccc(SCC(=O)NCc2ccccc2C)cc1,-16%,10%,16,14,0%
Cc1cccn2c(=O)c(C=C(C#N)C#N)c(N3CCN(C)CC3)nc12,9%,7.4µM*,1,14,-3%
CCOC(=O)c1c(NC(=O)c2c(C(=O)O)cccc2[N+](=O)[O-])sc2c1CCCC2,4%,9%,0,-6,19%
O=C(COc1ccc(Cl)cc1Cl)Nc1ccc(Cl)cn1,-7%,u,30*,92*,x
N#C/C(=C(/O)Cc1ccccc1)P(=O)(c1ccccc1)c1ccccc1,3%,-4%,-1,15,3%
O=C(/C=C/c1c(F)cccc1Cl)NCc1ccco1,-3%,113%,39*,182*,13%
O=C(NCC(c1ccco1)N1CCCC1)c1cc2ccccc2s1 (stereo not given),x,4.1µM*,x,x,2.6µM*
CCOC(=O)c1cc2cc(OC)ccc2nc1C,0%,u,16*,88*,25%
O=C(NNC(=O)C1CC=CCC1C(=O)O)c1cccs1 (stereo not given),1%,66%,15,34,58%
Cc1ccc2oc(C(=O)NCC(c3ccco3)N3CCCC3)c(C)c2c1 (stereo not given),8%,u,20*,41,-14%
Cc1ccc2nc(NNC(=O)c3ccc4c(c3)OCCO4)sc2c1,-4%,0%,9,-5,16%
Fc1ccccc1NC(=S)N1CCN(C/C=C/c2ccccc2)CC1,8%,0.59µM*,-1,22,3%
CCN(CC)CCNC(=O)c1ccc(NC(C)=O)cc1,-4%,3%,0,8,11%
CC(=O)c1ccc(NC(=O)c2ccc(NC(=O)c3ccco3)cc2)cc1,18%,u,-3,-15,-30%
Cc1ccccc1OCCN1C(=O)c2ccccc2C1=O,-8%,44%,47*,154*,44%
O=C(/C=C/c1cccc(Br)c1)NCC1CCCCC1,-13%,u,6,16,24%
CC1(C)Cc2c(c(N3CCOCC3)nc3sc4c(NCc5ccccc5)nnnc4c23)CS1,16%,1µM*,-4,-17,x
CCCCC(=O)Nc1ccc(C(=O)OC2CCCCC2)cc1,-68%,x,32,52,10µM*
COc1cccc(C2C(C(=O)OC(C)C)=C(C)N=c3s/c(=C\c4ccc(C(=O)O)cc4)c(=O)n32)c1 (stereo not given),13%,u,1,-12,u
SMILES,NS1 function inh,Pf growth 96h,CHX counter,Shiga toxin inh,Pf growth 48h
Cc1ccc(C)n1-c1sc2c(c1C#N)CCCC2,20%,u,8,4,-27%
O=C(NCCc1ccccc1)Nc1ccc(Cl)cc1,-5%,17%,46*,46*,150%
O=C(NCCN1CCN(C(=O)c2ccc(F)cc2)CC1)c1ccc(F)cc1,19%,12µM*,-3,-6,4%
C=C(NC(=O)C(=C)NC(=O)c1csc(C2=N[C@@H]3c4csc(n4)[C@@H]4NC(=O)c5csc(n5)[C@@H]([C@](C)(O)[C@H](C)O)NC(=O)[C@@H]5CSC(=N5)/C(=C/C)NC(=O)[C@@H]([C@H](C)O)NC(=O)c5csc(n5)[C@]3(CC2)NC(=O)[C@@H](C)NC(=O)C(=C)NC(=O)[C@@H](C)NC(=O)[C@@H]([C@@H](C)CC)N[C@H]2C=Cc3c([C@H](C)O)cc(nc3[C@@H]2O)C(=O)O[C@H]4C)n1)C(N)=O,x,4.1µM*,x,x,5.7µM*
O=C(NC(=S)NCC1CCCO1)c1ccc([N+](=O)[O-])cc1 (stereo not given),26%,0.59µM*,9,10,25%
Cc1nn(CC(=O)N2CCCC2)c(=O)c2nn(-c3ccccc3)c(C)c12,-2%,u,-3,-5,9%
Nc1nc(Cl)nc2c1ncn2C1OC(CO)C(O)C1F (stereo not given),x,x,-3,-10,x
CC(C)c1ccc2c(c1)C(c1cccs1)=NNC(c1ccncc1)=N2,2%,18%,22*,76*,u
Cc1ccc(O)c(-c2cc(C(=O)Nc3ccc(S(=O)(=O)Nc4nc(C)cc(C)n4)cc3)[nH]n2)c1,u,13µM*,-5,-14,u
COc1cccc(-c2cc(C(=O)Nc3c(C)nn(Cc4ccccc4)c3C)no2)c1,-57%,u,7,9,u
Cc1ccc(NC(=O)c2sccc2C)nc1,-4%,208%,49*,88*,204%
COc1ccccc1C1c2ccc3ccccc3c2Oc2ncn(CCN(C)C)c(=N)c21 (stereo not given),-4%,2.3µM*,-4,-7,3.3µM*
O=C(COc1cccc2ccccc12)Nc1nc2ccccc2[nH]1,-4%,x,2,-2,3%
COc1ccc(C(CNC(=O)Nc2cccc(C)c2)N2CCN(C)CC2)cc1 (stereo not given),7%,u,10,-5,-22%
COc1ccc(/C=N/NC(=O)c2ccn[nH]2)cc1CN1CCOCC1,-2%,32%,22,42,11%
CCOc1cc([N+](=O)[O-])cc2c1C(=O)Nc1ccccc1O2,x,u,25*,30,u
COc1cccc(C(C(=O)NC2CCCCC2)N(C(=O)c2cccs2)c2ccc3c(c2)OCO3)c1 (stereo not given),-2%,-101%,-4,-6,10µM*
O=c1c2ccccc2nc(COc2ccccc2)n1/N=C/c1ccc(O)cc1O,-36%,-2%,16*,94*,-26%
CCN(CC)c1ccc(/C=N/NC(=O)c2cccc(N3CCCC3=O)c2)cc1,0%,28%,23*,42*,u
COc1ccc(C)cc1NC(=O)CN1C(=O)COc2ccc(C)cc21,6%,5.2µM*,-2,-9,-10%
Cc1nc2ccccc2c(=O)n1NC(=O)c1ccco1,8%,-6%,1,-2,-10%
CC(C)CCNc1ncnc2c1nnn2Cc1ccccc1,4%,10µM*,-2,-4,-3%
COc1ccc2nc(NC(=O)CSc3nc4ccccc4o3)sc2c1,u,u,40*,134*,50%
Cc1ccc(/C=C2\SC(=S)N(CCCC(=O)Nc3ccccn3)C2=O)cc1,-6%,10µM*,-5,-27,u
COc1ccc2c(c1)O/C(=C\c1ccccc1C)C2=O,-4%,23%,31*,66*,40%
O=C(CSc1nn(-c2ccccc2)c(=S)s1)NC(=O)NCc1ccco1,4%,x,9,-4,-95%
Cc1cccc(C(=O)Nc2cc(OCc3cccc(F)c3)c(Cl)cc2Cl)c1,2%,-1%,16*,32,14%
O=C(OCCN1C(=O)c2ccccc2C1=O)c1cccc(OC(F)F)c1,-13%,24%[5.75 µM],-4,16,16%
